Assay outcomes as filed in PubChem BioAssay.
In the library only some 1.3% were active in any assay of this set; here they are far more common.
eLon inh: E. coli protease La inhibition; purified E. coli Lon protease, fluorescence polarization; inhibition, % at 7.94 µM; 360,000 tested, 0.42% active; AID 602123; in the data active means inhibition above about 13%, passing the limit was not always enough;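 further: 0% = enzyme with probe and DMSO and 100% = no enzyme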
PKA-R1A act: activators of PKA-R1A complex; P00514+P68181; PKA-R1A dissociation, Cy5-IP20 fluorescence polarization; scaled: DMSO 0%, 113 µM cGMP 100%; activation, % at 11.4 µM; 340,000 tested, 0.083% active;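 active means percent activation above the mean of all tested compounds plus 3 SD, cut at about 19% in these data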;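 further: higher means more PKAc released from R1A so a rise in polarization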
Rin1-Abl PPI inh: blocks binding of human Rin1 to Abl; 360,000 tested, 0.4% active; inhibition, % at 7.35 µM; AID 588664; TR-FRET Rin1/Abl binding, biochemical; in the data active means inhibition above about 5%, passing the limit was not always enough
IDE cell activ: boosts human insulin-degrading enzyme activity in HEK cells | P14735 | FAbeta-B cleavage, fluorescence polarization; 0% vehicle, 100% cell-free pure enzyme wells | activation, % at 5.96 µM | 340,000 tested, 0.073% active | AID 493087;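 active means activation above the mean of all tested compounds plus 3 SD, set per screening campaign, cut at about 17% in these data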
IDE inh: inhibitors of human insulin-degrading enzyme in cells; P14735; HEK cells, FAbetaB cleavage, fluorescence polarization; inhibition, % at 5.59 µM; 320,000 tested, 0.41% active; AID 434962;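 active means percent inhibition above the average of all tested compounds plus 3 SD, set per screening campaign, cut at about 16% in these data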;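 further: IDE supplied by intact live HEK cells; FP after avidin binding of uncleaved biotin substrate so inhibition keeps polarization high; 0% = DMSO wells and 100% = 60 µM reference IDE inhibitor Ii1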
PKA-R2B activ: activators of human PKA-R2B complex; P22694+P31323; 340,000 tested, 0.079% active; PKA-R2B holoenzyme dissociation, Cy5-IP20 fluorescence polarization; R2B truncated from residue 108, S112A mutant; 0% DMSO only, 100% 113 µM cGMP; activation, % at 11.4 µM;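 active means activation above a cutoff set at the mean over all compounds plus 3 SD, cut at about 18% in these data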;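 further: higher means more holoenzyme dissociation and a rise in polarization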
IDE inh confirm: confirmation of human insulin-degrading enzyme inhibitors in cells; 1,200 tested, 51% active; HEK cells, FAbetaB cleavage, fluorescence polarization; shares compounds with IDE inh; inhibition, % at 5.59 µM;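 active means mean inhibition across triplicate wells above the cutoff set by the earlier primary insulin-degrading enzyme screen, cut at about 16% in these data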;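 further: 0% = DMSO wells and 100% = 60 µM reference IDE inhibitor Ii1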
HEK293 tox: HEK cell cytotoxicity, counter-screen for IDE inhibitors; shares compounds with IDE inh; HEK293 cytotoxicity, ATP luminescence; inhibition, % at 5.59 µM; 1,200 tested, 28% active; in the data active means inhibition above about 22%;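 further: 0% = vehicle wells and 100% = reference cytotoxic drug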
Starred values were filed as active, the others as inactive; i = inactive; / = no result shown.

SMILES	eLon inh	PKA-R1A act	Rin1-Abl PPI inh	IDE cell activ	IDE inh	PKA-R2B activ	IDE inh confirm	HEK293 tox
C[C@H](CO)N1C[C@H](C)[C@@H](CN(C)Cc2cccc(C(=O)O)c2)OCc2cnnn2CCCC1=O	-5	5	-1	/	/	4	/	/
Cc1ccn2cc(-c3ccc(NC(=O)c4ccco4)cc3)nc2c1	-9	-9	1	-1	18*	-3	5	21
CCCCc1cc(=O)oc2cc(OCC(=O)N3CCC(C(N)=O)CC3)ccc12	-9	3	-1	-3	18*	2	8	9
Cc1ccc[n+](CC(=O)c2ccc(-c3ccccc3)cc2)c1	4	-9	4	1	22*	4	8	16
CCOc1cc(/C=C2\C(=O)N(c3ccc(C(N)=O)cc3)N=C2C)ccc1OC(=O)c1cccs1	8	-7	0	2	2	2	/	/
CCCCc1cc(=O)oc2c(C)c(OCC(=O)N3C[C@H]4C[C@@H](C3)c3cccc(=O)n3C4)ccc12	-8	1	-1	-21	23*	7	7	15
CC(C)c1ccccc1-n1c(SCc2cc(=O)oc3ccc4ccccc4c23)nnc1-c1cccnc1	8	-1	-6	-59	24*	3	13	21
O=c1c2ccccc2sn1-c1ccc(F)cc1	8	-14	4	-23	60*	-8	18*	64*
O=C(O)c1cccc(Cn2c(Cl)c(/C=N/NC(=O)c3ccccc3Cl)sc2=O)c1	3	5	0	2	-3	4	/	/
N#Cc1cc2cc3c(cc2nc1N1CCCCC1)OCCO3	-3	-2	-3	3	0	-6	/	/
CCCCc1nc(NCCNC(=O)c2ccco2)c(C#N)c2c1CSC(C)(C)C2	/	/	/	/	3	/	/	/
O=C1/C(=C\c2cc([N+](=O)[O-])ccc2O)SC(=S)N1Cc1ccc(Cl)cc1	-236	-8	4	-57	40*	6	130*	15
O=C(/C=C/c1ccc(F)cc1)N1CCCN(C(=O)/C=C/c2ccc(F)cc2)CC1	-9	-9	-2	-12	24*	2	7	6
COC(=O)c1cc(NC(=O)CN(c2ccc(OC)cc2)S(=O)(=O)c2ccc(F)cc2)ccc1Cl	5	-2	1	0	/	-6	/	/
CC[n+]1c(/C=C/N(C)c2ccccc2)n(-c2ccccc2)c2ccc(-c3nc4ccccc4s3)cc21	-25	-9	-13	-29	57*	-3	22*	118*
CCN(CC)c1ccc(C=Nc2cc(C)ccc2C)c(O)c1	-5	-1	-2	4	-1	0	/	/
O=C(O)CCSC(=S)N1CCOCC1	4	2	-1	-2	3	-1	/	/
CCN(CC)c1ccc2c(c1)OC(N)=C(C#N)C2c1cccnc1 (stereo unspecified)	-391	-4	-23	-28	49*	-3	31*	70*
O=S(=O)(c1ccc(NC(=S)NCc2cccnc2)cc1)N1CCCCC1	-5	-10	-1	8	3	-11	/	/
CC(=O)Nc1sc(C)c(C)c1C(=O)OCC(=O)N(C)C1CCS(=O)(=O)C1 (stereo unspecified)	-1	-5	-2	-1	4	5	/	/
Cc1nc2ccc(NC(=O)c3ccc(Cl)c(S(=O)(=O)N(C)c4ccccc4)c3)cc2s1	-4	5	5	-6	26*	-7	3	54*
COCCNc1ncnc2c1[nH]c1ccccc12	-7	3	-2	-13	18*	1	6	18
COc1cc(/C=C2/SC(=NCc3ccccc3)N(Cc3ccccc3)C2=O)ccc1O	-25	-9	-1	-38	38*	1	57*	15
N#C/C(=C\c1ccc(N2CCCCC2)o1)C(=O)Nc1cccc(Br)c1	i	12	-10	-103	140*	-4	79*	42*
COc1ccccc1/C=N/NC(=O)c1ccc(=O)n(C)c1	-18	-4	0	7	7	-7	/	/
SMILES	eLon inh	PKA-R1A act	Rin1-Abl PPI inh	IDE cell activ	IDE inh	PKA-R2B activ	IDE inh confirm	HEK293 tox
Cc1cccc(C(=O)NCC(=O)OC(C)C(=O)Nc2ccc(Cl)cn2)c1 (stereo unspecified)	-8	0	2	1	16*	1	0	12
Cn1c(N)c(-c2ccccc2)c2ccc([N+](=O)[O-])cc2c1=O	-276	13	-10	-9	25*	2	25*	27*
CSCCC(NC(=O)c1ccco1)C(=O)N1CCC(C(N)=O)CC1 (stereo unspecified)	-1	-12	0	15	0	-3	/	/
O=C(O)C(c1ccccc1)N1C(=O)/C(=C\c2ccc(O)c(O)c2)SC1=S (stereo unspecified)	-35	0	1	-55	67*	1	84*	12
CCOC(=O)N1CC=C2C(C#N)=C(N)C(C#N)(C#N)[C@H](c3ccccc3OCC)[C@H]2C1	1	4	-3	-9	7	-3	/	/
COCCN(C(=S)Nc1ccccc1C)C(C)c1cccs1 (stereo unspecified)	11	0	-3	-6	-6	-5	/	/
Cc1ccc(C(=O)NCc2ccco2)cc1S(=O)(=O)Nc1cccc(Cl)c1	-5	1	-3	-2	1	4	/	/
Cc1onc(-c2c(F)cccc2Cl)c1C(=O)NCc1ccc(F)cc1	1	-8	0	1	5	-5	/	/
CN(C)c1ccc(/C=C/C(=O)c2cccnc2)cc1	-362	4	-11	-108	30*	-7	43*	11
CCN(CC)c1ccc(/C=C(\C#N)C(N)=O)cc1	-62	-21	-9	-2	/	-5	/	/
C/C(=N/NC(=O)c1ccncc1)c1cc2ccc(O)cc2oc1=O	i	-4	-5	-17	21*	4	26*	7
Cc1cccc(N2CCN(C(=O)CSCc3c(C)noc3C)CC2)c1C	-3	-4	-1	-3	17*	3	0	65*
COc1ccc(C(=O)CSc2nnc3ccc(-c4ccccn4)nn23)cc1	-1	0	-1	2	2	10	/	/
Cc1ccc(CNC(=O)CCSCc2ccccc2F)cc1	-5	-16	-2	8	3	-6	/	/
Oc1ccc(CNc2ccccc2F)c2cccnc12	3	0	-5	3	-3	-3	/	/
